Reference: PubChem BioAssay (NCI)
Compounds without any hit were thinned out: in the full panel of roughly 79,000, 15% have a hit. Unmarked numbers belong to inactive results. Activity calls are given as the source filed them. No stated cut-off is given here; in the data, active means growth inhibition above about 70%; inactive means the rest.

Assays:
[1] = NCI Yeast Anticancer Drug Screen. Data for the rad50 strain (AID 155);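 further: 0% = growth of vehicle-only cultures of the same strain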; settings: S. cerevisiae rad50 strain growth inhibition; at 50.0 µM; active compounds read high
Procedure, shortened: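 Genetically altered yeast (DNA repair pathway); compound treatment; growth inhibition vs vehicle ctrl.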

[2] = NCI Yeast Anticancer Drug Screen. Data for the mec2-1 strain (AID 157); settings: S. cerevisiae mec2-1 strain, at 50.0 µM, active compounds read high
Procedure, shortened: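 Compounds were applied to mec2-1 yeast cells. Their growth was then compared with that of vehicle-treated cultures to give growth inhibition.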

[3] = NCI Yeast Anticancer Drug Screen. Data for the sgs1 mgt1 strain (AID 161);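 further: 0% = growth of cultures given vehicle only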; settings: S. cerevisiae sgs1 mgt1 strain, at 50.0 µM, active compounds read high
Procedure, shortened: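 Compounds are added to genetically altered yeast, and growth is compared with cultures given vehicle alone to give percent inhibition.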

[4] = NCI Yeast Anticancer Drug Screen. Data for the cln2 rad14 strain (AID 165);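 further: 0% = growth equal to vehicle treated cultures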; settings: S. cerevisiae cln2 rad14 strain, at 50.0 µM, active compounds read high
Procedure, shortened: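 Strain: cln2 rad14 yeast, altered in cell cycle control and DNA damage repair. Read-out: growth inhibition vs vehicle.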

[5] = NCI Yeast Anticancer Drug Screen. Data for the bub3 strain (AID 167); settings: S. cerevisiae bub3 mutant strain, at 50.0 µM, active compounds read high
Procedure, shortened: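 Yeast carrying a defined mutation is treated with each compound, and growth is compared with that of vehicle-exposed cells to give inhibition.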

[6] = NCI Yeast Anticancer Drug Screen. Data for the mlh1 rad18 strain (AID 175); settings: S. cerevisiae mlh1 rad18 strain growth inhibition; at 50.0 µM; active compounds read high
Procedure, shortened: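 A repair-deficient yeast strain is exposed to test compound, and growth is scored relative to vehicle-treated controls.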

SMILES | growth inhibition [1] | growth inhibition [2] | growth inhibition [3] | growth inhibition [4] | growth inhibition [5] | growth inhibition [6]
CC(=O)NC(C(=O)NC(CSCc1ccccc1)C(=O)O)=C(C)C (stereo not drawn) | -2.05% | -13.5% | 8.9% | 3.1% | -36.4% | -11.3%
CCN(CC)C(=O)C1CCN(Cc2ccc3c(c2)CCC3)CC1 | -4.1% | 42.5% | -1.2% | -16.6% | 2.9% | 3.95%
CC(C)n1c(=S)[nH]c2c(=O)[nH]c(=O)[nH]c21 | -30.9% | -22.4% | 0.05% | -53.2% | 10.8% | -17.4%
Cc1cc(=O)c2cc3ccc4cccc5ccc(c2[nH]1)c3c45 | -12.6% | -8.35% | -10.1% | -24.3% | -6.85% | -5.85%
C=C1c2ccccc2C=NN1c1ccccc1 | 19.4% | 4.35% | 13.2% | 4.25% | -8.75% | 1%
CCN(CC)CCC1(C(N)=O)Cc2ccccc2N(CC)c2ccccc21 (stereo not drawn) | 13.6% | 10.6% | 8.7% | -2.6% | 6.4% | 1.85%
Oc1ccc(Br)cc1CNC1CCCCC1 | 58.5% | 31.8% | 61.1% | -9.9% | 27.1% | 24.1%
CCOCCOC(=O)C(C)OC(=O)/C(=C/C(=O)O)CCOCC (stereo not drawn) | -1% | -18.4% | -9.75% | -0.2% | -1.6% | 8.85%
C=C1c2nc3ccccc3n2C=C(c2ccc(Cl)cc2)N1c1ccccc1 | -4.65% | 23.4% | -10.7% | 9.7% | -1.6% | 33.5%
Cc1nc(=S)c2[nH]c(=S)[nH]c2[nH]1 | -2.7% | -16.1% | -3.8% | -18.8% | -1.9% | -8.2%
Cc1cccc(C)c1Nc1ncnc2c1cnn2C | -11.6% | -12.5% | -1.2% | -6.55% | 9.95% | -13.9%
CN=C(N)SCCCSC(N)=NC | 17.6% | 14% | 28% | 30.7% | 15.6% | 8.5%
[Cl-].[Dy+3].[O-]/N=C(\c1ccccc1)c1ccccn1.[O-]/N=C(\c1ccccc1)c1ccccn1.[O-]/N=C(\c1ccccc1)c1ccccn1 | 27.4% | 13.3% | 20.2% | 12.2% | 19.4% | 25.1%
Cc1c(CN(C)C)ccc2ccccc12 | -6% | -6.05% | 3.95% | -34.4% | 0.6% | -8.95%
Cc1ccc(/C(O)=C/C(=O)C(=O)NC23CC4CC(CC(C4)C2)C3)cc1 | 36.9% | 15.3% | 32.4% | 24.9% | 15.8% | 23.4%
Fc1cccc(CSC(=S)Nc2ccc(Cl)c(C(F)(F)F)c2)c1 | 99.1% (active) | 99.5% (active) | 99.5% (active) | 99.2% (active) | 99.2% (active) | 99% (active)
COC(=O)C(CC1=C(O)Nc2ccccc2N1)/C(=N/NC(N)=O)C(=O)Nc1ccccc1C (stereo not drawn) | 11.4% | 9% | 13.6% | -17.6% | -5.5% | -46.4%
CN1CCN(C(=O)Nc2ccc(N=Nc3ccccc3)cc2)CC1 | -9.3% | -17.2% | 6.1% | -29.5% | 16.8% | -6.25%
Cc1cc2c(s1)C(=O)c1sccc1C2=O | 89.7% (active) | 90.8% (active) | 89.8% (active) | 91.5% (active) | 87.2% (active) | 89% (active)

SMILES | growth inhibition [1] | growth inhibition [2] | growth inhibition [3] | growth inhibition [4] | growth inhibition [5] | growth inhibition [6]
Cc1cc2ncn(C3CCCCO3)c2cc1C (stereo not drawn) | 8.25% | -10.8% | -9.4% | 13.3% | 3.85% | -26.4%
O=c1[nH]c2cc(Cl)ccc2nc1/C=C(\O)c1ccc(O)cc1 | 31% | 2.25% | 0.2% | 7.05% | -20% | 13.7%
Cc1cnc(SC(C)(C)C)c(C)c1 | -0.2% | -20.2% | -8.55% | -68.6% | 12.9% | -10.5%
Cc1ccc(C2=C(c3ccccc3)C(O)(c3ccccc3)C(c3ccccc3)=C2c2ccc(C)cc2)cc1 | -1.6% | -20.1% | -31.5% | 15.8% | 14.1% | -12.7%
O=C(O)Cc1cccc(C(=O)O)c1 | -1.55% | -8% | -7.3% | 8.4% | -0.45% | -3.35%
Cc1cc(C#N)c[n+](C)c1 | -7.25% | -14.3% | -25% | 16.1% | 5.25% | -3.75%
O=C(O)c1cccc(/C=N/O)c1O | -16.9% | -3.25% | -6.45% | -10.5% | 7.75% | 8.55%
COc1ccc(OC)c(NC(=O)OCc2ccc3c(c2)OCO3)c1 | 1.25% | -14% | 5.45% | 10.2% | 26.9% | -4.7%
Cc1cc(C)c(NC(=O)C(C)(C)C)c(C)c1 | -7.15% | -12.9% | -17.7% | -48.9% | 10.2% | -2.2%
N#C/C(N)=C(\C#N)N=CN | -5.5% | 5.5% | -7.1% | 34% | -22.3% | -27.9%
CC(=O)OC(=O)C(=O)C(F)C(O)C(C)C (stereo not drawn) | -16.6% | -13.9% | -14.2% | -10.4% | -13.4% | 7.45%
Cc1ccc(S(=O)(=O)OCC2C(COS(=O)(=O)c3ccc(C)cc3)C3C=CC2C32CC2)cc1 (stereo not drawn) | -5.5% | -7.9% | 27.9% | 77.7% (active) | 91% (active) | 5.25%
CSCC1CC(c2ccc(Cl)cc2)=NO1 (stereo not drawn) | 27.8% | 6.8% | 1.05% | -1.4% | 0.45% | 32.6%
S=C(S)NC1CCCCC1 | -28.9% | -18.3% | -12.2% | -44% | -13.1% | -3.75%
CN=C(Nc1cccc(C(F)(F)F)c1)SCc1ccc(N=C=S)cc1 | 9.7% | 28.3% | 60% | 10.2% | 38.8% | 38.5%
NC(=O)c1nnc2cc(F)ccc2c1N | 4.8% | -3.45% | 1.35% | 0.4% | 1.6% | -1.6%
COC(=O)c1ccc(N=NN(C)COC(C)=O)cc1 | 27.4% | 12% | 11.2% | 18.5% | 10.2% | 18.8%
CC(C)CC([N+](C)(C)C)P(=O)([O-])O (stereo not drawn) | -4.4% | 1.6% | -4.7% | -9.2% | 20.9% | -3.5%
CC1OC(OC2C(Oc3cc(O)c4c(c3)O[C@H](c3ccc(O)cc3)CC4=O)OC(CO)C(O)C2O)C(O)C(O)C1O (stereo partly drawn) | 5.65% | -12% | -5.65% | -3.6% | -0.1% | -46.2%
